Assay outcomes (PubChem BioAssay)
HP1b binding inh – blocks HP1-beta chromodomain binding to methylated histone tails; Potency, µM (top dose mostly 114 µM), for the others: at the top dose activity change, negative = inhibition, hits mostly inhibitors; AID 540317; AlphaScreen HP1-beta / biotin-H3K9me3 peptide binding; P83916; hit rate 0.56% among 390,000; further: potency means the concentration at half of the fitted maximal effect; nearly all actives have a fitted effect of over 70% in size
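HP1-beta protein (50 nM final) preincubated 30 min at room temperature with biotinylated H3(1-18)K9me3 peptide (50 nM) in PBS pH 7.4, 0.01% Tween-20, then compound added for 30 min. AlphaScreen streptavidin donor/nickel chelate acceptor beads (10 ug/mL final), 30 min dark, luminescence read.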
BAZ2B block – blocks human BAZ2B | Potency, µM (doses to about 114 µM), for the others: at the highest dose activity change, negative = inhibition, hits mostly inhibitors | Q9UIF8 | hit rate 4.4% among 360,000 | AID 504333 | AlphaScreen BAZ2B-H3K14Ac peptide displacement; further: potency means the concentration at half of the fitted maximal effect; on the % scale 0 is the no-effect control and ±100 the full control effect; nearly all actives have a fitted effect of over 60% in size
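Inhibition is scored as reduced AlphaScreen emission. The BAZ2B/b-H3(5-23)K14Ac complex (50 nM each) in PBS pH 7.4, 0.01% Tween-20 meets compound (up to 110 uM) for 30 min at RT before bead addition.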
G9a block – G9a (human) methyltransferase inhibition; AID 504332; hit rate 8.8% among 350,000; Potency, µM (series often up to 102 µM), for the others: at the top dose activity, negative = inhibition, actives largely listed as inhibitors; Q96KQ7; G9a H3K9 monomethylation, AlphaScreen, 2 h; further: potency means the concentration at half of the fitted maximal effect; on the % scale 0 is the no-effect control and ±100 the full control effect; nearly all actives have a fitted effect of over 75% in size
Target sequence (Q96KQ7 913-1193 limits assumed): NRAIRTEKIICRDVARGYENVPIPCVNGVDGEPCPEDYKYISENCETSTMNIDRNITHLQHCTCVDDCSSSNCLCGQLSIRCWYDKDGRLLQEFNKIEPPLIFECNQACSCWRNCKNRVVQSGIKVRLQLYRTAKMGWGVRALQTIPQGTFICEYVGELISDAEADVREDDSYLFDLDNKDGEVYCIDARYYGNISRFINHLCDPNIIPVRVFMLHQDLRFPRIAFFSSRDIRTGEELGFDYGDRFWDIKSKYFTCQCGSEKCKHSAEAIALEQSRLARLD
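AlphaScreen detection with an anti-monomethyl H3K9 antibody quantified product after a 2 h room-temperature reaction containing 500 nM biotinylated H3K9 peptide, 20 µM SAM and 20 nM enzyme, which had been preincubated 15 min with compound.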
PI5P4Ka inh – inhibitors of human PI5P4K alpha | P48426 | PI5P4Kalpha enzyme, ADP-Glo luminescence, 60 min; stronger effect = lower value | max response, % | hit rate 1.2% among 330,000 | AID 652105; active means max response of -50% or lower; inconclusive means between -30% and -50%; inactive means -30% or higher; further: value at the top dose of about 77 µM; on the % scale 0 is the no-effect control and ±100 the full control effect
Target sequence (P48426 whole entry, looked up): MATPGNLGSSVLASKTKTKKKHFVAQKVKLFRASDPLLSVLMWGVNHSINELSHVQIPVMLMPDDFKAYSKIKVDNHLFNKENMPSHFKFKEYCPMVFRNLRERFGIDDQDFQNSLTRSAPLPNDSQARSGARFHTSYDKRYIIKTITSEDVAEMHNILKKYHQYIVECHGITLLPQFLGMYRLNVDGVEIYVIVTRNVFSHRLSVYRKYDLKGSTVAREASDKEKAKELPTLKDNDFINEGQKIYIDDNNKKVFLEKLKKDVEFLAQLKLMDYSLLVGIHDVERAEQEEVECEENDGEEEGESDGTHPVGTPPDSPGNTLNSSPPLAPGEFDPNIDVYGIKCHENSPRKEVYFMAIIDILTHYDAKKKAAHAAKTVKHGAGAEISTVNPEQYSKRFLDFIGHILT
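ADP-Glo luminescence end-point read after a 60 min room-temperature kinase reaction of PI5P4Kalpha plus substrate, initiated with ATP at 5 microM final. Buffer: 0.038 M HEPES pH 7.4, EGTA, 0.1% CHAPS, 5% DMSO.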
PLK1 PBD block – inhibitors of human PLK1 polo-box domain binding; hit rate 2.8% among 360,000; P53350; Potency, µM, for inactives: max response, negative = inhibition, most hits filed as inhibitors; Plk1 PBD binding of FITC phosphopeptide, fluorescence polarization; AID 720504; further: potency means the concentration at half of the fitted maximal effect; series mostly up to about 57 µM; on the % scale 0 is the no-effect control and ±100 the full control effect; nearly all actives have a fitted effect of over 65% in size
JMJD2A Tudor – blocks the human JMJD2A Tudor domain | O75164 | AlphaScreen JMJD2A-Tudor / H3K4me3 peptide binding | Potency, µM (series often up to 114 µM), without a hit: at the highest dose activity change, negative = inhibition, actives largely listed as inhibitors | hit rate 4.4% among 390,000; further: potency means the concentration at half of the fitted maximal effect; on the % scale 0 is the no-effect control and ±100 the full control effect; nearly all actives have a fitted effect of over 50% in size
An asterisk follows results filed as active; ? = inconclusive; · = not tested or not shown; [ ] = another dose, or the depositor's remark. Shown are actives, neighbours in structure and some others; about 12% of the full set was active somewhere. Unless noted, the call rests on the fitted dose curve; in most records, active means well fitted curve in the direction sought with a large enough effect; inconclusive means small, poorly fitted or top-dose-only effect, or another doubt; inactive means no such curve, though single readings can be large; an effect the other way counts as inactive or inconclusive.

SMILES	HP1b binding inh	BAZ2B block	G9a block	PI5P4Ka inh	PLK1 PBD block	JMJD2A Tudor
O=C(Oc1ccc(C(=S)N2CCOCC2)cc1)c1cc([N+](=O)[O-])cc([N+](=O)[O-])c1	40%	-27%	35µM*	-3	-24%	-32%
Fc1ccc(C2=CC(c3ccc(F)cc3)n3c(nc4ccccc43)N2)cc1 (stereo not drawn)	118%	3%	18µM*	·	·	13%
COC(=O)c1ccc(NC(=S)NCCCn2ccnc2)cc1	4%	79µM*	-10%	0	-8%	-23%
CCOC(=O)C1CCN(C(=O)C(C)Sc2nnc3ccccn23)CC1 (stereo not drawn)	33%	·	·	3	-6%	-6%
CCN(CC(=O)Nc1c(F)cccc1F)C(=O)c1ccc(OCC(=O)N2CCOCC2)c(OC)c1	-1%	·	·	0	-2%	-12%
CCOC(=O)C1CCCN(S(=O)(=O)c2ccc3c(c2)CCN3C(=O)CC)C1 (stereo not drawn)	26%	-16%	1%[59 µM]	·	·	-8%
CCSc1nc2c(c(=O)[nH]c(=O)n2C)n1CC(O)COc1ccc(Cl)cc1 (stereo not drawn)	38%	0%	1%[59 µM]	·	·	-16%
CCCc1nc2ccc(C)cn2c1Cc1ccsc1	·	·	·	5	-4%	·
COc1ccccc1NC(=S)NCc1ccc2c(c1)cc(C)n2C	?	25µM*	?	0	-6%	50µM*
COc1ccc(CC(=O)Nc2cc(-c3cn4cccnc4n3)ccc2OC)cc1	10%[57 µM]	15%	58%[59 µM]	·	·	-13%
Cc1ccc2c(c1)N(C(=O)CCC(=O)NCc1ccccn1)CC(C)O2 (stereo not drawn)	20%	-1%	63%	1	-7%	-16%
COc1cc([N+](=O)[O-])cc(/C=N/NC(=O)Cn2nccc2C)c1O	-11%	45µM*	4%	?	27µM*	-33%[11.4 µM]
CCCOc1ccc(C2C(=O)N(C3CCCCCC3)CC(=O)N2CCC2=CCCCC2)cc1OC (stereo not drawn)	32%	-2%	-18%[59 µM]	·	·	-17%
Clc1ccccc1CN1CCN(/N=C/C=C\c2ccco2)CC1	45µM*	40µM*	35µM*	0	-15%	?
N=C1N(c2ccccc2)C(=S)C(=Nc2ccccc2)N1c1ccccc1	45µM*	·	·	-7	27µM*	25µM*
O=[N+]([O-])c1ccc(N2CCN(S(=O)(=O)c3ccccc3)CC2)cc1NCCN1CCOCC1	-3%	-31%	20µM*	16	-1%	-33%
Cc1cc(NS(=O)(=O)c2ccc(NC(=O)COc3cc(C)c(Br)cc3C(C)C)cc2)no1	30%	-23%	?	·	·	-24%
CC(C)Cc1nnc(NC(=O)c2cccc(S(=O)(=O)N3CCN(C)CC3)c2)s1	25%	11%	40µM*	9	-7%	-4%
Cc1cc(NCCO)nc(-n2nc(C)cc2C)n1	43%	14%	?	-3	0%	-8%
CCN(CC)c1ccc(NS(=O)(=O)c2ccc(-c3coc(C)n3)cc2)c(C)c1	?	13µM*	11µM*	·	·	25µM*
CCOc1ccc(N)cc1OC	-18%	?	50µM*	-8	-13%	?
O=c1c([N+](=O)[O-])cccn1Cc1cccc(Br)c1	23%	-3%	9%	-5	-13%	-17%
CC(=O)N1CCN(C(=S)NC(=O)c2ccc(F)cc2)CC1	10%	·	·	0	-10%	1.6µM*
CC(C)n1c(SCC(=O)N2c3ccccc3Sc3ccccc32)nc2c1c(=O)n(C)c(=O)n2C	9%	13%	14%	·	2%	-9%
CC1(C)Cc2nc3sc(C(=O)NCCCO)c(N)c3cc2CS1	19%	?	25µM*	8	-19%	-24%
SMILES	HP1b binding inh	BAZ2B block	G9a block	PI5P4Ka inh	PLK1 PBD block	JMJD2A Tudor
COc1cccc(-n2c(-c3cccc(S(=O)(=O)N(C)C)c3)n[nH]c2=S)c1	14%	·	2.5µM*	-9	5%	8.9µM*
CCCCNC(=S)NNC(=O)CCn1nc(C)c(Br)c1C	33%	12%	72%[12.7 µM]	·	-6%	-1%
COc1ccc(-c2cccc(NC(=O)c3ccco3)c2)nn1	8%	-18%	50µM*	-4	-8%	-21%
COC(=O)C1CCN(C(=O)C2CC(=O)N(c3ccc(C)c(Cl)c3)C2)CC1 (stereo not drawn)	27%[57 µM]	·	·	?	-7%	-2%
C=C(NCc1ccccc1)c1ccccc1O	·	·	5%[12.7 µM]	·	·	·
COc1cc(Cl)c(C)cc1NC(=O)c1nn(-c2ccc(C)cc2)c(=O)n(C)c1=O	23%[57 µM]	-4%	-18%[59 µM]	·	·	-14%
Cc1occc1-c1nnc(SCc2cc(=O)n3cc(Br)ccc3n2)n1C	14%	56µM*	-25%[59 µM]	-19	-8%	?
COCCc1ccc(OC2(C)CCN(Cc3ccc(OC)c4ccccc34)C2)cc1 (stereo not drawn)	·	·	·	12	3%	·
CCOC(=O)CC(=O)CSc1nc2c(cc1C#N)CCCCC2	74%	4%	7.9µM*	-18	24µM*	50µM*
CCc1nnc(SCC(=O)Nc2ccc(F)cc2F)c2cc3sc(C)cc3n12	54%	-8%	-36%[59 µM]	·	·	-4%
CCN(Cc1ccccc1)S(=O)(=O)c1ccc2c(c1)CC(C)N2C(=O)C1CCC1 (stereo not drawn)	51%	12%	4%[59 µM]	·	·	11%
Brc1ccc(OCCCCCN2CCOCC2)cc1	-25%	35µM*	3.2µM*	8	-8%	3.2µM*
CN(Cc1c(C(=O)N/N=C/c2ccccc2)nnn1-c1nonc1N)C1CCCCC1	9%	-12%	-3%	-7	30µM*	?
NC(=O)c1cc2ccccc2o/c1=N\NC(=O)c1ccccc1O	48%	?	32µM*	0	-15%	-20%
COc1ccc(C2C(Oc3ccccc3)C(=O)N2c2cc(C)ccc2C)cc1OC (stereo not drawn)	35%	1%	·	23	-1%	-6%
CN(C)C(=O)c1ccc(SC(=S)NCc2ccccc2)cc1	·	·	·	?	2.7µM*	·
